# Only a selection was taken, and hits are over-represented in it overall.
# KDM5B inh – blocks human KDM5B histone demethylase activity. Q9UGL1. hit rate 2.6% among 220,000. Potency, µM (highest dose often 57.7 µM), actives largely listed as inhibitors. AID 1347165. KDM5B demethylase, FDH-coupled NADH fluorescence (FDH is formaldehyde dehydrogenase); active means well fitted inhibition curve with a large enough effect; further: 0% is about no effect; nearly all actives have a fitted effect of over 70% in size
#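 Measured: NADH fluorescence change, 30 min, RT. System: KDM5BΔAP 200 nM final, H3K4me3 peptide, α-KG, Fe(II), ascorbate, NAD⁺ plus FDH, pH 7.5 HEPES. Compounds: titrated, 10 min pre-incubation with enzyme.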
# The depositor's hits bear a star; i = inactive. Potency means the concentration at half of the fitted maximal effect.
SMILES,KDM5B inh
CN1CCN(C(=O)C2(C)CCCc3cnc(Nc4ccccc4)nc32)CC1 (stereo not drawn),i
CC1CCCN(C(=O)C2CCCN(c3cnc4nccnc4c3)C2)C1 (stereo not drawn),i
Cc1ccc(-n2c(C3CCN(C(=O)c4cc(F)ccc4Cl)CC3)n[nH]c2=O)cc1,i
COc1cc(NC(=O)C2CC(=O)N(c3n[nH]c4cccc(F)c34)C2)cc(OC)c1OC (stereo not drawn),i
CCCc1cc(C(=O)N2CCCC(Cc3ccccc3F)(C(=O)OCC)C2)n(C)n1 (stereo not drawn),i
Cn1cccc1C(=O)NCc1nnc2ccc(-c3ccccc3)nn12,i
COc1ccc(C(=O)NC2CCN(c3cc(-c4cccs4)[nH]n3)C2)c(C)c1 (stereo not drawn),14µM*
COc1ccccc1Cc1nc2ccccc2nc1SCC(=O)Nc1ccccc1OC,i
CN(C)C[C@@H]1CN(c2ccncn2)C[C@H]1NC(=O)NC1CCCCC1,i
c1cn(-c2ccc3ncsc3c2)c(-c2cc3n(n2)CCCNC3)n1,3.5µM*
Cc1ccc(-c2cn3c(n2)N(C(=O)Cn2ccnc2C)CCC3)cc1,i
Cc1ccsc1-c1[nH]nc2ncc(-c3cn[nH]c3)nc12,32µM*
CN(C)C[C@@H]1CN(c2ccccn2)C[C@H]1NC(=O)c1cccn1C,22µM*
CCCNC(=O)N(C1CCOCC1)C1CCN(C(=O)c2ccc(F)cc2)CC1,i
Cc1cc(C(=O)N[C@H]2[C@H](O)[C@H](O)C[C@@H]2c2ccc(N3CCOCC3)nc2)nn1C,32µM*
Cc1nn(-c2ccc(N3CCCC3)nn2)c(C)c1CCC(=O)NCCc1ccco1,i
CCOc1ccc(NC(=O)CN2C(=O)NC(c3ccccc3OCC)C3=C2COC3=O)cc1 (stereo not drawn),i
N#Cc1ccc(C(=O)N2CC[C@@H](CC(=O)O)[C@@H](CC3=NCCc4ccccc43)C2)cc1,i
CCn1cnnc1CC1CCN(C(=O)CCCC(=O)n2nc(C)c3ccccc32)CC1,i
O=C(NC[C@H]1Cn2c(-c3ccccc3)cnc2CO1)C1CCCC1,i
O=c1cc(N2CCOCC2)oc2c(-c3ccc(F)cc3)nccc12,35µM*
CC(=O)Nc1ccc(S(=O)(=O)N[C@H]2CO[C@H]3[C@@H]2OC[C@H]3OC(=O)Nc2ccccc2)cc1,i
Cc1cc(S(=O)(=O)N(C)C)cc(NS(=O)(=O)c2cccc(Cl)c2Cl)c1C,i
Cc1noc([C@@H]2CN(C(=O)CCc3nc4ccccc4[nH]3)C[C@H]2C(N)=O)n1,i
CCc1ccc(C(=O)CSc2n[nH]c(C(C)C)n2)cc1,i
SMILES,KDM5B inh
CCCCNC(N)=S,i
CC(NC(=O)CSc1nc2cc([N+](=O)[O-])ccc2o1)c1ccc(F)cc1F (stereo not drawn),i
Cn1ncc(N2CCC(NC(=O)Cc3ccc(F)cc3)CC2)cc1=O,i
O=C(NCc1ccccc1Cl)c1cccc2c1-c1ccccc1C2=O,i
Cc1noc(C)c1CCC(=O)N[C@@H]1CN(c2ccncn2)C[C@H]1CN(C)C,i
C[S+](=O)([O-])Nc1cccc(-c2cc3c(ccn3Cc3ccncc3)c(N3CCOCC3)n2)c1,3.2µM*
CCc1cccc2c(C(CC(=O)NCCc3ccc(OC)c(OC)c3)c3cccc(F)c3)c[nH]c12 (stereo not drawn),i
COc1ccc(/C=C(/C#N)C(=O)Nc2cccc3ncccc23)cc1OC,i
CC(C)(C)NC(=O)CNc1nc(-c2ccncc2)nc2ccccc12,i
Cn1cnnc1CC1CCN(C(=O)c2cn3ccsc3n2)CC1,i
CN1[C@@H](CCC(=O)NCc2ccccc2)CNC(=O)[C@@H]2[C@H]1CCN2Cc1cccs1,i
NC(=O)CCC[C@@H]1[C@H]2CCCN3CCC[C@@H](CN1Cc1ccccc1)[C@@H]23,i
Cc1cc(C(=O)N2CCCC(C(=O)Nc3cccc(-c4cc5ccccc5[nH]4)c3)C2)nn1C (stereo not drawn),32µM*
Cc1oc(-c2ccccc2)nc1CC(=O)NCC(C)(C)N1CCOCC1,i
CC(=O)N1CC(CO)C2(CCN(C(=O)c3cc(C)n(C)n3)CC2)C1 (stereo not drawn),i
N#Cc1ccc(CN2CCC(N3CCOC3=O)CC2)cc1,i
COCC(=O)N[C@@H]1CN(Cc2ccccc2)C[C@H]1CN(C)C,i
CC(=O)N1CCN(c2ccc(Cl)nn2)C(=O)C1,i
CCOC(=O)c1cc(-c2ccccc2)sc1NC(=O)CCN1CCC(C)CC1,i
CCc1nc2c(=O)n(CC(=O)NCc3cccnc3)nc(C)c2s1,i
O=C(c1cn2ccsc2n1)N1CC[C@@H](c2ccc3c(c2)OCO3)[C@H](O)C1,i
O=C(CCN=C1NS(=O)(=O)c2ccccc21)N(Cc1ccc(F)cc1)C1CC1,i
O=C(C1CCC1)N1CCN(C2CCN(Cc3ccccn3)C2=O)CC1 (stereo not drawn),i
CCN1CCN(c2nc(SC)nc(-c3ccc(Cl)cc3)c2C#N)CC1,i
O=C(NCC(F)F)c1cc(Br)cn2ccnc12,40µM*
SMILES,KDM5B inh
Fc1cccc(F)c1/C=N/NC(=S)Nc1ccc(Cl)c(Cl)c1,i
COc1ccc(-c2ccnc3nc(CCc4ccc(OC)c(OC)c4)nn23)cc1,25µM*
Cc1ccc(C(C)NC(=O)Nc2ccc(Cl)cc2F)cc1C (stereo not drawn),i
c1ccc(CN2CCC[C@H]2c2nc(-c3ccnc(N4CCOCC4)c3)no2)cc1,35µM*
CN1C(=O)Cc2cc(C(=O)NC3CCN(Cc4ccccc4)CC3)ccc21,i
C=CCNC(=O)Cc1ccc(N(Cc2ccc(C)cc2)C(=O)c2ccco2)cc1,i
Cc1cccc(-c2cc(C(=O)N3CCN(c4ncccn4)CC3)c3ccccc3n2)c1,i
O=C(Cn1cccc1-c1nc(-c2ccccc2)no1)Nc1ccccc1,i
CC(C)c1nc2cc(NC(=O)c3ccc(=O)[nH]c3)ccc2o1,i
CC(Sc1nc2ccccc2[nH]1)C(=O)NC(=O)NC(C)(C)C (stereo not drawn),i
Cc1noc(C)c1-c1cc2c(c(-c3ccc(F)c(Cl)c3)c1)C(=O)N(C)C2,i
COc1ccccc1Nc1nc(-c2ccccc2F)nc2ccccc12,i
Cc1ccc(C(=O)NC2CCCN(c3cc(-c4ccccc4)[nH]n3)C2)cc1 (stereo not drawn),i
CC(C)NC(=O)c1nc(-c2ccc(Cl)cc2Cl)c2cnccn12,79µM*
Cc1c(Cl)c(C(F)(F)F)nn1CC(=O)Nc1c(Cl)cccc1Cl,i
COc1ccccc1CN1CC[C@H](c2nnc(Cc3c[nH]c4ccccc34)o2)C1,i
N#CC1=C(N)OC2=C(C1c1cccnc1)S(=O)(=O)N(Cc1ccccc1)c1ccccc12 (stereo not drawn),i
Cc1cccc2oc(CNC(=O)C(c3cccnc3)N3CCOCC3)nc12 (stereo not drawn),i
Cc1cc(N2CCOCC2)nc(Nc2ccc(NC(=O)c3ccccc3)cc2)n1,i
C/C(=N\NC(=O)c1cccc(Br)c1)c1cccs1,i
C=CCN(CC(F)(F)F)C(=O)c1ccc(NC(=O)NC2CC2)cc1,i
O=C(Cc1cccc(Cl)c1)NCC1COc2ncncc2C(=O)N1CC1CC1 (stereo not drawn),i
Cc1ccc(OCC(O)CNc2nc(C)nc3c2c(C)nn3C)c(C)c1 (stereo not drawn),i
Cc1nn2c(c1-c1ccccc1OCc1ccccc1)N(C(=O)Cc1ccccn1)CCC2,i
CC1=C[C@@H](CN)[C@H](C(C)C)C[C@H]1Cc1nc2ccc(C)cc2[nH]1,i
CC(C)(C)C1CCC(C(=O)OCC(=O)c2ccc(Cl)c(Cl)c2)CC1 (stereo not drawn),i
c1cncc(-c2cnc3n[nH]c(-c4ccc5c(c4)OCO5)c3n2)c1,i
Cn1nnnc1C1CCCN(C(=O)c2ccc3cc[nH]c3c2)C1 (stereo not drawn),20µM*
